{"source": "the supplement of paper PMC8728848", "binders": {"B1": {"name": "3FTT (Staphylococcus aureus), Q5HCZ5 (protein)", "chain": "MTEKEKMLAEKWYDANFDQYLINERARAKDICFELNHTRPSATNKRKELIDQLFQTTTDNVSISIPFDTDYGWNVKLGKNVYVNTNCYFMDGGQITIGDNVFIGPNCGFYTATHPLNFHHRNEGFEKAGPIHIGSNTWFGGHVAVLPGVTIGEGSVIGAGSVVTKDIPPHSLAVGNPCKVVRKIDNDLPSETLNDETIK"}}, "assay_in_all_cases": "glycan array binding signal (z-score within array); higher = stronger binding", "conditions_in_all_cases": "glycan notation: IUPAC condensed, linker removed", "key": {"[1]": {"target": "Fuc(a1-2)Gal(b1-3)GalNAc(a1-3)[Fuc(a1-2)]Gal(b1-4)GlcNAc", "how_it_was_run": "(§1)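 The Consortium for Functional Glycomics database supplied 3228 glycan arrays, of which those lacking an available protein sequence were dropped. The binding signal, a within-array Z-score, was averaged across arrays of the same protein sequence and across linkers. Negative scores can be read as non-binding.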"}, "[2]": {"target": "Fuc(a1-2)Gal(b1-3)GalNAc(b1-3)Gal", "how_it_was_run": "as §1"}, "[3]": {"target": "Fuc(a1-2)Gal(b1-3)GlcNAc(b1-3)Gal(b1-4)Glc", "how_it_was_run": "as §1"}, "[4]": {"target": "Fuc(a1-2)Gal(b1-3)GlcNAc(b1-3)[Neu5Ac(a2-6)Gal(b1-4)GlcNAc(b1-6)]Gal(b1-4)Glc", "how_it_was_run": "as §1"}, "[5]": {"target": "Fuc(a1-2)Gal(b1-4)[Fuc(a1-3)]GlcNAc(b1-2)Man(a1-3)[Fuc(a1-2)Gal(b1-4)[Fuc(a1-3)]GlcNAc(b1-2)Man(a1-6)]Man(b1-4)GlcNAc(b1-4)GlcNAc", "how_it_was_run": "as §1"}, "[6]": {"target": "Fuc(a1-2)Gal(b1-4)[Fuc(a1-3)]GlcNAc(b1-3)GalNAc", "how_it_was_run": "as §1"}, "[7]": {"target": "Fuc(a1-2)[GalNAc(a1-3)]Gal(b1-3)GlcNAc(b1-2)Man(a1-3)[Fuc(a1-2)[GalNAc(a1-3)]Gal(b1-3)GlcNAc(b1-2)Man(a1-6)]Man(b1-4)GlcNAc(b1-4)GlcNAc", "how_it_was_run": "as §1"}, "[8]": {"target": "Fuc(a1-2)[GalNAc(a1-3)]Gal(b1-3)GlcNAc(b1-2)Man(a1-3)[Fuc(a1-2)[GalNAc(a1-3)]Gal(b1-3)GlcNAc(b1-2)Man(a1-6)]Man(b1-4)GlcNAc(b1-4)[Fuc(a1-6)]GlcNAc", "how_it_was_run": "as §1"}, "[9]": {"target": "Fuc(a1-2)[GalNAc(a1-3)]Gal(b1-4)GlcNAc(b1-3)Gal(b1-4)GlcNAc", "how_it_was_run": "as §1"}, "[10]": {"target": "Fuc(a1-3)[Gal(b1-4)]GlcNAc(b1-6)GalNAc", "how_it_was_run": "as §1"}, "[11]": {"target": "Gal(a1-4)Gal(b1-3)GlcNAc(b1-2)Man(a1-3)[Gal(a1-4)Gal(b1-3)GlcNAc(b1-2)Man(a1-6)]Man(b1-4)GlcNAc(b1-4)GlcNAc", "how_it_was_run": "as §1"}, "Gal(a1-4)Gal(b1-4)Glc": {"target": "Gal(a1-4)Gal(b1-4)Glc", "how_it_was_run": "as §1"}, "Gal(b1-3)Gal(b1-4)GlcNAc": {"target": "Gal(b1-3)Gal(b1-4)GlcNAc", "how_it_was_run": "as §1"}, "Gal(b1-3)GalNAc": {"target": "Gal(b1-3)GalNAc", "how_it_was_run": "as §1"}, "[12]": {"target": "Gal(b1-3)[Fuc(a1-4)]GlcNAc(b1-2)Man(a1-3)[Gal(b1-3)[Fuc(a1-4)]GlcNAc(b1-2)Man(a1-6)]Man(b1-4)GlcNAc(b1-4)GlcNAc", "how_it_was_run": "as §1"}, "[13]": {"target": "Gal(b1-3)[Fuc(a1-4)]GlcNAc(b1-3)Gal(b1-4)GlcNAc", "how_it_was_run": "as §1"}, "[14]": {"target": "Gal(b1-4)GlcNAc(b1-2)Man(a1-3)[Man(a1-6)]Man(b1-4)GlcNAc(b1-4)GlcNAc", "how_it_was_run": "as §1"}, "Gal3S(b1-4)Glc6S": {"target": "Gal3S(b1-4)Glc6S", "how_it_was_run": "as §1"}, "GalNAc(b1-3)Gal": {"target": "GalNAc(b1-3)Gal", "how_it_was_run": "as §1"}, "[15]": {"target": "GalNAc(b1-4)GlcNAc(b1-2)Man(a1-3)[GalNAc(b1-4)GlcNAc(b1-2)Man(a1-6)]Man(b1-4)GlcNAc(b1-4)GlcNAc", "how_it_was_run": "as §1"}, "[16]": {"target": "GlcNAc(a1-4)Gal(b1-4)GlcNAc(b1-3)Gal(b1-4)GlcNAc", "how_it_was_run": "as §1"}, "[17]": {"target": "GlcNAc(b1-2)[GlcNAc(b1-6)]Man(a1-6)[GlcNAc(b1-2)Man(a1-3)]Man(b1-4)GlcNAc(b1-4)GlcNAc", "how_it_was_run": "as §1"}, "[18]": {"target": "GlcNAc(b1-3)[GlcNAc(b1-6)]GalNAc", "how_it_was_run": "as §1"}, "[19]": {"target": "Kdn(a2-3)Gal(b1-4)[Fuc(a1-3)]GlcNAc", "how_it_was_run": "as §1"}, "Kdn(a2-6)Gal(b1-4)GlcNAc": {"target": "Kdn(a2-6)Gal(b1-4)GlcNAc", "how_it_was_run": "as §1"}, "[20]": {"target": "Man(a1-2)Man(a1-2)Man(a1-3)Man", "how_it_was_run": "as §1"}, "[21]": {"target": "Man(a1-2)Man(a1-2)Man(a1-6)[Man(a1-3)]Man", "how_it_was_run": "as §1"}, "[22]": {"target": "Man(a1-2)Man(a1-3)[Man(a1-2)Man(a1-6)]Man(a1-6)[Man(a1-2)Man(a1-2)Man(a1-3)]Man", "how_it_was_run": "as §1"}, "[23]": {"target": "Neu5Ac(a2-3)Gal(b1-3)GlcNAc(b1-3)GalNAc", "how_it_was_run": "as §1"}, "[24]": {"target": "Neu5Ac(a2-3)Gal(b1-3)[Neu5Ac(a2-6)]GalNAc", "how_it_was_run": "as §1"}, "[25]": {"target": "Neu5Ac(a2-3)Gal(b1-4)GlcNAc(b1-3)Gal", "how_it_was_run": "as §1"}, "[26]": {"target": "Neu5Ac(a2-3)Gal(b1-4)[Fuc(a1-3)]GlcNAc(b1-3)Gal(b1-4)GlcNAc", "how_it_was_run": "as §1"}, "[27]": {"target": "Neu5Ac(a2-3)Gal(b1-4)[Fuc(a1-3)]GlcNAc(b1-3)Gal(b1-4)[Fuc(a1-3)]GlcNAc(b1-3)Gal(b1-4)[Fuc(a1-3)]GlcNAc", "how_it_was_run": "as §1"}, "[28]": {"target": "Neu5Ac(a2-3)Gal6S(b1-4)GlcNAc", "how_it_was_run": "as §1"}, "[29]": {"target": "Neu5Ac(a2-3)[Neu5Ac(a2-6)]GalNAc", "how_it_was_run": "as §1"}, "[30]": {"target": "Neu5Ac(a2-6)Gal(b1-4)GlcNAc(b1-2)Man(a1-6)[Man(a1-3)]Man(b1-4)GlcNAc(b1-4)GlcNAc", "how_it_was_run": "as §1"}, "[31]": {"target": "Neu5Ac(a2-8)Neu5Ac(a2-8)Neu5Ac(a2-3)Gal(b1-4)Glc", "how_it_was_run": "as §1"}, "[32]": {"target": "Neu5Ac9Ac(a2-3)Gal(b1-3)GlcNAc", "how_it_was_run": "as §1"}}, "note": "About 410 targets per protein were measured; listed, in parts, are those with the strongest signals and a random draw of the rest."}
{"binder": "B1", "values": [{"measurement": "glycan array binding signal (z-score)", "setting": "[1]", "value": -0.281}, {"measurement": "glycan array binding signal (z-score)", "setting": "[2]", "value": 1.06}, {"measurement": "glycan array binding signal (z-score)", "setting": "[3]", "value": -0.165}, {"measurement": "glycan array binding signal (z-score)", "setting": "[4]", "value": -0.004}, {"measurement": "glycan array binding signal (z-score)", "setting": "[5]", "value": 0.815}, {"measurement": "glycan array binding signal (z-score)", "setting": "[6]", "value": 1.26}, {"measurement": "glycan array binding signal (z-score)", "setting": "[7]", "value": 0.032}, {"measurement": "glycan array binding signal (z-score)", "setting": "[8]", "value": 0.227}, {"measurement": "glycan array binding signal (z-score)", "setting": "[9]", "value": -0.09}, {"measurement": "glycan array binding signal (z-score)", "setting": "[10]", "value": 0.714}, {"measurement": "glycan array binding signal (z-score)", "setting": "[11]", "value": -0.237}, {"measurement": "glycan array binding signal (z-score)", "setting": "Gal(a1-4)Gal(b1-4)Glc", "value": -0.171}, {"measurement": "glycan array binding signal (z-score)", "setting": "Gal(b1-3)Gal(b1-4)GlcNAc", "value": 0.256}, {"measurement": "glycan array binding signal (z-score)", "setting": "Gal(b1-3)GalNAc", "value": -0.105}, {"measurement": "glycan array binding signal (z-score)", "setting": "[12]", "value": 19.9}, {"measurement": "glycan array binding signal (z-score)", "setting": "[13]", "value": -0.017}, {"measurement": "glycan array binding signal (z-score)", "setting": "[14]", "value": -0.261}, {"measurement": "glycan array binding signal (z-score)", "setting": "Gal3S(b1-4)Glc6S", "value": 0.798}, {"measurement": "glycan array binding signal (z-score)", "setting": "GalNAc(b1-3)Gal", "value": -0.332}, {"measurement": "glycan array binding signal (z-score)", "setting": "[15]", "value": 5.95}, {"measurement": "glycan array binding signal (z-score)", "setting": "[16]", "value": 0.607}, {"measurement": "glycan array binding signal (z-score)", "setting": "[17]", "value": -0.134}, {"measurement": "glycan array binding signal (z-score)", "setting": "[18]", "value": -0.288}, {"measurement": "glycan array binding signal (z-score)", "setting": "[19]", "value": 0.16}, {"measurement": "glycan array binding signal (z-score)", "setting": "Kdn(a2-6)Gal(b1-4)GlcNAc", "value": -0.292}, {"measurement": "glycan array binding signal (z-score)", "setting": "[20]", "value": -0.082}, {"measurement": "glycan array binding signal (z-score)", "setting": "[21]", "value": -0.073}, {"measurement": "glycan array binding signal (z-score)", "setting": "[22]", "value": -0.089}, {"measurement": "glycan array binding signal (z-score)", "setting": "[23]", "value": -0.066}, {"measurement": "glycan array binding signal (z-score)", "setting": "[24]", "value": -0.057}, {"measurement": "glycan array binding signal (z-score)", "setting": "[25]", "value": 0.012}, {"measurement": "glycan array binding signal (z-score)", "setting": "[26]", "value": 0.162}, {"measurement": "glycan array binding signal (z-score)", "setting": "[27]", "value": -0.195}, {"measurement": "glycan array binding signal (z-score)", "setting": "[28]", "value": 0.037}, {"measurement": "glycan array binding signal (z-score)", "setting": "[29]", "value": 0.223}, {"measurement": "glycan array binding signal (z-score)", "setting": "[30]", "value": -0.226}, {"measurement": "glycan array binding signal (z-score)", "setting": "[31]", "value": 0.056}, {"measurement": "glycan array binding signal (z-score)", "setting": "[32]", "value": -0.153}]}
